We go through nine molecules from PubChem BioAssay (NCATS).

Structures are written as SMILES. Inconclusive results are not listed. Calls of active or inactive are those of the source. Unless noted, calls come from the whole dose curve; as a rule, active = well fitted curve in the direction sought with a large enough effect; inconclusive = small, poorly fitted or top-dose-only effect, or another doubt; inactive = no such curve, though single readings can be large; an effect the other way counts as inactive or inconclusive.

Experiment [1] in a line: qHTS Assay for Lipid Storage Modulators (AID 1519; calls by dose curve; for activity change, negative = inhibition: % is set by controls: 0 for no effect and ±100 for the full control effect). Particulars: Drosophila S3 cells, BODIPY lipid droplet/cell ratio, laser cytometry, cells loaded with oleic acid. The procedure, abridged: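 Cells seeded at 5,000 per well were treated with compounds over a concentration series and loaded with oleic acid (400 uM, as added). Lipid droplet fluorescence (488 nm excitation, 500-530 nm channel) was read by laser-scanning cytometry and normalized to 20 uM Triacsin C.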

In experiment [2] the target is alpha-glucosidase (Oryza sativa, rice) (UniProt Q653V4). Description: Counterscreen for Glucocerebrosidase Inhibitors: qHTS Assay for Rice alpha-Glucosidase at pH 5.0 (AID 997).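 Note: 0% = full activity with enzyme and -100% = basal without enzyme.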 Particulars: rice alpha-glucosidase enzyme activity; series mostly up to 76.9 µM. The procedure, abridged: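 Rice alpha-glucosidase (4 nM final) with 400 uM 4-methylumbelliferyl-alpha-D-glucopyranoside in citrate buffer pH 5.0, 20 min at room temperature, stopped at pH 10; fluorescence 365/440 nm, compounds 0.7 nM–77 uM, AC50 from Hill fits.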

The nature of experiment [3]: Validation of Assay for Modulators of Lamin A Splicing (AID 1459; active = well fitted curve in the direction sought with a large enough effect in the signal ratio; the % refers to the signal ratio;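 note: cells exposed to compound for two days before reading; 0% is about no effect; ratio rise marks activators and ratio drop marks inhibitors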). Particulars: Lamin A splicing dual RFP/GFP fluorescence reporter; series mostly up to 9.22 µM. The procedure, abridged: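 Splicing correction is reported by an EGFP-containing lamin A minigene in stably transfected S3 HeLa cells, while DsRed2 controls for viability and nonspecific signal. Cells are exposed to compounds for 48 hrs before the GFP over RFP ratio is taken.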

The target in experiment [4] is DNA repair nuclease/redox regulator APEX1 (Homo sapiens) (UniProt P27695). Kind of experiment: qHTS Validation Assay for Inhibitors of the Human Apurinic/apyrimidinic Endonuclease 1 (APE1) (AID 1705;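 note: TAMRA fluorescence gain over two minutes as APE1 cuts a quenched THF abasic duplex; % is set by controls: 0 for no effect and ±100 for the full control effect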). The conditions noted are these: purified APE1 endonuclease activity, fluorescence, titration; series mostly up to 57.1 µM. The procedure, abridged:
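Endonuclease activity of human APE1 is followed as dequenching when the enzyme incises a tetrahydrofuran abasic site in a short duplex labelled 5'-TAMRA/3'-BHQ-2 (50 nM final), after 15 min enzyme–compound preincubation at room temperature.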

Experiment [5] in a line: Counterscreen for APE1 Inhibitors: Fluorescent Dye Displacement Validation Assay (AID 1707).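 Note: plate controls were ThO with dsDNA and no compound for no effect and ThO without dsDNA for full effect.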 Particulars: fluorescent dye displacement from DNA; series mostly up to 57.1 µM. Summed up:
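Compounds are scored by their ability to displace Thiazole Orange (250 nM) from a 50 nM TAMRA-tagged duplex bearing a tetrahydrofuran abasic site. Buffer is 50 mM Tris-HCl pH7.5, 50mM NaCl, 2 mM MgCl2, 0.01% Tween-20.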

Experiment [6] concerns the target Endonuclease 4 (Escherichia coli (strain K12)) (UniProt P0A6C1). Kind of experiment: Counterscreen for APE1 Inhibitors: qHTS Validation Assay for Inhibitors of Endonuclease IV (AID 1708). Note: % is set by controls: 0 for no effect and ±100 for the full control effect. Particulars: E. coli endonuclease IV, DNA cleavage fluorescence; series mostly up to 57.1 µM. Summed up: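 2 nM enzyme was preincubated with compounds for 15 min at room temperature in 50 mM Tris-HCl pH 7.5, 50 mM NaCl, 2 mM MgCl2, 1 mM DTT, 0.01% Tween-20. 50 nM THF-abasic TAMRA/BHQ-2 duplex substrate started the reaction.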

Experiment [7] in a line: qHTS for differential inhibitors of proliferation of Plasmodium falciparum line 7G8 (AID 1815).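 For activity change, negative = inhibition: plate controls were vehicle wells for no effect and reference inhibitor wells for full effect.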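 Note: parasite growth measured after three days of incubation.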 Note: potency is the fitted concentration of half-maximal effect. Particulars: Plasmodium falciparum 7G8 proliferation inhibition; series mostly up to 28.7 µM.
A short description of experiment [8]: qHTS for differential inhibitors of proliferation of Plasmodium falciparum line Dd2 (AID 1882).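 For activity change, negative = inhibition: compound exposure of 72 h on infected erythrocytes; plate controls were DMSO vehicle for no effect and 0.29 µM artemisinin for full effect.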 Note: nearly all actives have a fitted effect of over 65% in size. Note: potency is the fitted concentration of half-maximal effect. The conditions noted are these: Potency: Plasmodium falciparum Dd2 proliferation inhibition; series mostly up to 28.7 µM. The procedure, abridged: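 SYBR Green I DNA fluorescence read-out, ex 485/em 535 nm. Signals were normalized to 0.29 uM artemisinin and DMSO wells, then corrected using vehicle-only plates flanking each stack. Parasite growth ran 72 h in erythrocytes before lysis.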

Experiment [9] has as its target Ferritin light chain (Equus caballus) (UniProt P02791). Description: qHTS Validation Assay for Identification of Novel General Anesthetics (AID 2323). Note: % is set by controls: 0 for no effect and ±100 for the full control effect. The conditions noted are these: horse apoferritin, anesthetic-site fluorescent probe displacement; series mostly up to 76.9 µM. Summed up:
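Apoferritin from horse spleen (10 uM) was mixed with 1-aminoanthracene at 50% saturation in PBS, then compounds were added. After 10 min at room temperature, fluorescence was read (ex 380 nm, em 535 nm) and normalized to free-probe and complex controls.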

Experiment [10] addresses ATP-dependent DNA helicase Q1 (Homo sapiens) (UniProt P46063). Kind of experiment: qHTS Validation Assay for Inhibitors of RecQ-Like Dna Helicase 1 (RECQ1) (AID 2353).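 Note: plate controls were DMSO vehicle for no effect and enzyme-free control for full effect.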 Particulars: recombinant RECQ1 helicase DNA unwinding assay; series mostly up to 25.6 µM. The procedure, abridged: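 50 nM RECQ1T1 preincubated 15 min with compound in Tris pH 8.0 buffer with MgCl2, DTT, Tween-20 and 2.5 ug/ml poly(dI-dC); started with 200 nM TAMRA/BHQ-2 forked duplex and 2 mM ATP. Unwinding read as fluorescence (525/598 nm), two reads 2 h apart.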

Experiment [11] addresses RecQ-like DNA helicase BLM (Homo sapiens) (UniProt P54132). Kind of experiment: qHTS Validation Assay for Inhibitors of Bloom's syndrome helicase (BLM) (AID 2364).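 Note: plate controls were DMSO vehicle for no effect and enzyme-free control for full effect.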 The conditions noted are these: BLM helicase DNA unwinding, fluorescence, in vitro; series mostly up to 57.1 µM. Summed up:
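BLM 50 nM in 25 mM Tris-HCl pH 8.0, 5 mM NaCl, 2 mM MgCl2, 1 mM DTT, 0.01% Tween-20, 2.5 ug/ml poly(dI-dC); 15 min cpd preinc, RT. Start: 200 nM forked DNA + 2 mM ATP (final). TAMRA read, 2 reads 2 h apart.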

Experiment [12] can be described thus: Cytometric Cell-Based qHTS for Inhibitors of the mTORC1 Signaling Pathway in MEF (Tsc2-/-, p53-/-) Cells (AID 2660).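 Note: percent of cells above a phospho-rpS6 to PI ratio cutoff in each well; plate controls were DMSO for no effect and rapamycin for full effect.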 The conditions noted are these: mTORC1 pathway cytometry; series mostly up to 38.3 µM. Summed up: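 Immunofluorescence qHTS of rpS6 Ser235/236 phosphorylation: MEFs (Tsc2-/-, p53-/-) treated 24 h, 37 C, in DMEM + 10% FBS. Alexa-488 signal normalized to PI count, referenced to rapamycin (7.5 nM) and DMSO; PI cell number recorded for viability.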

Experiment [13] in a line: High Content Imaging Cell-Based qHTS for Inhibitors of the mTORC1 Signaling Pathway in MEF (Tsc2-/-, p53-/-) Cells (AID 2666).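 Note: percent of cells scored positive for phospho-rpS6 Ser235/236 immunostaining by imaging.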 The conditions noted are these: at 38.3 µM (top of the series). Summed up:
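Read-out: % positive cells per well, with thresholds from highest- and lowest-signal wells, based on phospho-rpS6 (Ser235/236) intensity normalized to Hoechst nuclear stain. Cells: Tsc2-/-, p53-/- MEFs carrying empty vector; compound 24 hrs, 37 degree Celsius.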

Experiment [14] is described as follows: qHTS Assay for Identification of Small Molecule Inducers of Hypoxia Response (AID 2120; active = well fitted curve in the direction sought with a large enough effect in the signal ratio, with a control signal flat, not every such curve was filed as active; the % refers to the signal ratio; note: 0% is about no effect). Particulars: hypoxia response reporter cells, beta-lactamase ratio readout; series mostly up to 104 µM. The procedure, abridged: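 HRE-beta-lactamase reporter in CellSensor HRE-bla ME-180 cells, 2500 cells/well in Opti-MEM with 0.5% dialyzed FBS; compounds tested as titration series, 17 h at 37 degrees C. CCF4 substrate 2.5 h at room temperature; AC50 from 460/530 nm ratio.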

Experiment [15] can be described thus: qHTS for differential inhibitors of proliferation of Plasmodium falciparum line GB4 (AID 1816).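 For activity change, negative = inhibition: 0% = vehicle DMSO and -100% = reference inhibitor.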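 Note: parasite growth measured after 72 h incubation.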 Note: potency is the fitted concentration of half-maximal effect. The conditions noted are these: Potency: Plasmodium falciparum GB4 proliferation inhibition; series mostly up to 28.7 µM.
Experiment [16] is described as follows: qHTS for differential inhibitors of proliferation of Plasmodium falciparum line 3D7 (AID 1876). Note: potency is the fitted concentration of half-maximal effect. Particulars: P. falciparum 3D7 proliferation inhibition; series mostly up to 28.7 µM.
Experiment [17] is described as follows: qHTS for differential inhibitors of proliferation of Plasmodium falciparum line D10 (AID 1877).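 For activity change, negative = inhibition: plate controls were vehicle wells for no effect and reference inhibitor wells for full effect.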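 Note: parasites grown with compound for 72 h before DNA staining.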 Note: potency is the fitted concentration of half-maximal effect. Particulars: series mostly up to 28.7 µM.
Experiment [18] can be described thus: qHTS for differential inhibitors of proliferation of Plasmodium falciparum line W2 (AID 1883).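 For activity change, negative = inhibition: 0% = vehicle wells and -100% = control inhibitor wells.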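 Note: parasites grown with compound for 72 h before lysis and staining.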 Note: potency is the fitted concentration of half-maximal effect. Particulars: Potency: Plasmodium falciparum W2 proliferation inhibition; series mostly up to 28.7 µM.
Experiment [19] is described as follows: qHTS for differential inhibitors of proliferation of Plasmodium falciparum line HB3 (AID 1886).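 For activity change, negative = inhibition: plate controls were vehicle for no effect and reference inhibitor for full effect.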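 Note: parasites grown with compound for 72 h before SYBR Green readout.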 Note: potency is the fitted concentration of half-maximal effect. The conditions noted are these: Potency: Plasmodium falciparum HB3 proliferation inhibition; series mostly up to 28.7 µM.
Experiment [20] can be described thus: qHTS Assay for Modulators of Human Peripheral Myelin Protein 22 (PMP22) Expression/Activity (AID 1967; active = well fitted curve in the direction sought with a large enough effect in the signal ratio; the % refers to the signal ratio;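 note: 0% = untreated cells and 100% end not stated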). The conditions noted are these: Cell-based PMP22 reporter, dual-color luciferase ratio, 0% = compound-free control cells, mouse Pmp22 promoter in mouse Schwann cells; series mostly up to 115 µM. The procedure, abridged: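 Quantitative HTS in a mouse Schwann cell line expressing dual click beetle luciferases: Pmp22 promoter (green) and control EF-alpha promoter (red). After 24h treatment, corrected green/red signal ratio gave %Activity relative to untreated cells.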

Setting [21] is: measured here: cell count channel max response.
The mark [22] stands for this setting: measured here: lipid channel max response.

DNA repair nuclease/redox regulator APEX1 (Homo sapiens), sequence (P27695 whole entry, looked up): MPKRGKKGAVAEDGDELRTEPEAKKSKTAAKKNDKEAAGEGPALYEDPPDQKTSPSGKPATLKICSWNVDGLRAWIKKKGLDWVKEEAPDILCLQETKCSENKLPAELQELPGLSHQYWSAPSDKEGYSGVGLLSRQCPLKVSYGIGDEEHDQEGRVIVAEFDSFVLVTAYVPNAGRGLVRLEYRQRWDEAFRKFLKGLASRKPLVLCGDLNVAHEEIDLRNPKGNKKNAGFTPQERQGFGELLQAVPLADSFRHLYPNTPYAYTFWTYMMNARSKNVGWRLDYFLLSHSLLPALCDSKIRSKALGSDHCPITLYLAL
ATP-dependent DNA helicase Q1 (Homo sapiens), sequence (P46063 whole entry, looked up): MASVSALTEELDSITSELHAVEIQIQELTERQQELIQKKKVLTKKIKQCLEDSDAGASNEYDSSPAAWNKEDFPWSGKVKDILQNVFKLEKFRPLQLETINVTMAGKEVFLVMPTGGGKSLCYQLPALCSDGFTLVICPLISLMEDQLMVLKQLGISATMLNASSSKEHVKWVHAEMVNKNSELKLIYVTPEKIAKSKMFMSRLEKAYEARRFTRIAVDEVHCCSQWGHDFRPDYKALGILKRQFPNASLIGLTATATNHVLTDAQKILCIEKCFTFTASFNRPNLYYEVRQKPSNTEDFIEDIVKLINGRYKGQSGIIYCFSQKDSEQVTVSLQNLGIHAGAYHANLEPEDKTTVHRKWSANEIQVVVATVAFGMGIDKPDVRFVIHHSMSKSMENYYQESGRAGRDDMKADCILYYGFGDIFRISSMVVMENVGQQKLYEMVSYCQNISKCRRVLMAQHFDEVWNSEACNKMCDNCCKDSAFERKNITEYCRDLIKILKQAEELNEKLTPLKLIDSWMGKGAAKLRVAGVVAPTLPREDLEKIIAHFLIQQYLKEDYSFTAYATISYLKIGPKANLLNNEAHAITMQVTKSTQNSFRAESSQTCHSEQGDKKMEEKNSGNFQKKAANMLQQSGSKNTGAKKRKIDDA
Ferritin light chain (Equus caballus), sequence (P02791 2-175 limits assumed): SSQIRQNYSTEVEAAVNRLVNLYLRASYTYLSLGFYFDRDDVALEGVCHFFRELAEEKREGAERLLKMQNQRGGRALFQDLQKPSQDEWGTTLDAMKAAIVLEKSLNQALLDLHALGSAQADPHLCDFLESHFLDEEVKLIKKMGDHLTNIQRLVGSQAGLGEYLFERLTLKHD
RecQ-like DNA helicase BLM (Homo sapiens), sequence (P54132 whole entry, looked up): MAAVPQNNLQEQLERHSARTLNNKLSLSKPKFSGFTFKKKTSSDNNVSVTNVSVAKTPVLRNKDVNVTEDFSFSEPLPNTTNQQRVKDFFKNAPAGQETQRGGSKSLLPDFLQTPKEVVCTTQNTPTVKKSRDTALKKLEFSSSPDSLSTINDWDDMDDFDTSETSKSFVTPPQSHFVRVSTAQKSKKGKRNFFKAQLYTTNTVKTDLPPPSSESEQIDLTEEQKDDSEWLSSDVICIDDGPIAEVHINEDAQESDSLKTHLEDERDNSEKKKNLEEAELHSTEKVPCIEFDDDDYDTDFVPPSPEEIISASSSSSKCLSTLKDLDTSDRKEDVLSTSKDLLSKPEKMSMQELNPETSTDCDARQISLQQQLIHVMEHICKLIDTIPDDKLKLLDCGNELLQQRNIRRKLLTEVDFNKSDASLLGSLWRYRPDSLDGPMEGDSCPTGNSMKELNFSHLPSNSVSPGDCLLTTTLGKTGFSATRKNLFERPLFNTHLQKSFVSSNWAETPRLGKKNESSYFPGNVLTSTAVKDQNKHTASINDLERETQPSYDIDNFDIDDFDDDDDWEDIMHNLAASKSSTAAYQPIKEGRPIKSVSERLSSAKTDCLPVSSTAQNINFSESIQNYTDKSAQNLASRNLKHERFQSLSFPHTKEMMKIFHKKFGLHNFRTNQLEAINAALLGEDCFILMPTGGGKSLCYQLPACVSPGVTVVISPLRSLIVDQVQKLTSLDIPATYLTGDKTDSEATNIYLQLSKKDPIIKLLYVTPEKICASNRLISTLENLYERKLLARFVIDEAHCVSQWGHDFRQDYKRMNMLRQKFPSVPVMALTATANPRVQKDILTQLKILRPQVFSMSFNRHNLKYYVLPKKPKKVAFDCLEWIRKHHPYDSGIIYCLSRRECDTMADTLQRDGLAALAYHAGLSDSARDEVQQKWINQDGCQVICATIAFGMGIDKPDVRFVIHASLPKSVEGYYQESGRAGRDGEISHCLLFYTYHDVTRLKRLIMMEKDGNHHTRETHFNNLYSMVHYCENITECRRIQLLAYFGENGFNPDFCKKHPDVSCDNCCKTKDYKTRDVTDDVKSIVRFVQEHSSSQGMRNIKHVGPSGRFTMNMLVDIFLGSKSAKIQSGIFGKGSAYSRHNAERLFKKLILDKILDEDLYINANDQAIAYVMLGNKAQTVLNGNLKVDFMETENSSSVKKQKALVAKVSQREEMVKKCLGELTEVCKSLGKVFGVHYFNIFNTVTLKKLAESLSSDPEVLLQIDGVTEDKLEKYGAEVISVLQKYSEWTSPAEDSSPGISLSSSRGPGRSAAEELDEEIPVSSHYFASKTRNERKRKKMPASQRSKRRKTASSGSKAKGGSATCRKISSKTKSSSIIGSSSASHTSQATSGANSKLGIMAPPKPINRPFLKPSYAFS

As for `O=C(CCCCC(=O)Nc1c(I)cc(I)c(C(=O)O)c1I)Nc1c(I)cc(I)c(C(=O)O)c1I`, in [1] (at 25.7 µM (top of the series)), the activity change, negative = inhibition is -0.504% (inactive). For the same molecule, the max response is -3.67% in experiment [1] (setting [21]) and -4.34% in [1] (setting [22]).
Consider `Cn1cnc2c(NCc3ccccc3)nc(NCCO)nc21`, for which the result in experiment [2], in experiment [3], in [4], in experiment [5], in experiment [6] and in experiment [9] was inactive. For the same molecule, the result in [10], in [11], in [12] and in experiment [13] was inactive. Moreover, the activity change, negative = inhibition in experiment [1] (at 57.5 µM (top of the series)) was -0.56% (inactive). For the same molecule, the figures for the max response in experiment [1] (setting [21]) and in experiment [1] (setting [22]) were -34.4% and -34.7%, respectively. Also, the Potency result in experiment [7] and in [8] was “inactive” in each case.
With `Cc1ncc(CO)c(CO)c1O`, the activity change, negative = inhibition in experiment [1] (at 25.7 µM (top of the series)) was -0.151% (inactive). Besides, the max response was 0.978% in experiment [1] (setting [21]) and -0.91% in [1] (setting [22]).
`OCc1c[nH]c2ccccc12`: the activity change, negative = inhibition in [1] (at 57.5 µM (top of the series)) was 3.03% (inactive). The max response in experiment [1] (setting [21]) was 0.192%; in [1] (setting [22]) it was 7.12%. Also, the result in experiment [14] was inactive.
In the case of `C[N+](C)(C)CCO`, the molecule was classed as inactive in [2], in experiment [3], in [4], in [5], in experiment [20] and in experiment [9]. The result in [10], in experiment [12] and in experiment [13] was inactive. The Potency result in [7], in experiment [15], in [16], in [17], in [8] and in [18] was “inactive” throughout. Besides, the Potency entry in experiment [19] is “inactive”.
Regarding `NCC(=O)O`, the activity change, negative = inhibition in experiment [1] (at 57.5 µM (top of the series)) is -2.71% (inactive). Further, the figures for the max response in [1] (setting [21]) and in [1] (setting [22]) were 5.73% and 4.04%, respectively.
Consider `COC(=O)c1c(Cl)c(Cl)c(C(=O)OC)c(Cl)c1Cl`, for which the activity change, negative = inhibition in [1] (at 57.5 µM (top of the series)) was 5.84% (inactive). In addition, the max response in experiment [1] (setting [21]) turned out to be 15.4%; in [1] (setting [22]), 24.6%.
As for `CN(C)c1cc2c(Nc3ccc4c(cnn4Cc4ccccc4)c3)ncnc2cn1`, the outcome in [2], in [3], in [5], in experiment [9], in experiment [10] and in experiment [12] was inactive. The result in [13] was inactive. Further, the Potency is 5.01 µM (active) in experiment [7]; 3.16 µM (active) in experiment [15]; 3.55 µM (active) in [16]; 10 µM (active) in experiment [17]; 11.2 µM (active) in [8]; 3.55 µM (active) in [18]. Also, the Potency in experiment [19] was 4.47 µM (active).
In the case of `Brc1ccc([C@H]2CN3CCSC3=N2)cc1`, the molecule was classed as inactive in experiment [2], in experiment [3], in experiment [4], in experiment [5], in experiment [6] and in [20]. Besides, the result in [10], in [12] and in experiment [13] was inactive. In [1] (at 57.5 µM (top of the series)), the activity change, negative = inhibition is 0.192% (inactive). Further, the results for the max response in [1] (setting [21]) and in experiment [1] (setting [22]) were -9.46% and -7.25%, respectively. The values for the Potency in [7], in experiment [15] and in experiment [18] were 11.2 µM (active), 12.6 µM (active) and 7.94 µM (active), respectively. For the same molecule, in experiment [17], the Potency entry is “inactive”.
